Assay outcomes from PubChem.
FMDV antiviral – Primary qHTS Assay for Foot and Mouth Disease Virus Antivirals against NCGC Sytravon and CBC Compound Libraries: Firefly Luciferase Signal; FMDV antiviral cell assay, firefly luciferase signal; Potency, µM (titrated, usually from 57.5 µM), for the others: at the top dose activity change, negative = inhibition, usual class: inhibitors; 0.23% of 120,000 active; also: nearly all actives have a fitted effect of over 60% in size
FMDV Renilla – Primary qHTS Assay for Foot and Mouth Disease Virus Antivirals against NCGC Sytravon and CBC Compound Libraries: Renilla Luciferase Signal; FMDV replicon cells, Renilla luciferase signal; Potency, µM (series often up to 57.5 µM), inactives show top-dose activity change, negative = inhibition, hits mostly inhibitors; 0.32% of 120,000 active; also: nearly all actives have a fitted effect of over 55% in size
Starred values were filed as active, the others as inactive; ? = inconclusive; ! = repeats disagree; [ ] = remark or other dose. Compounds with a hit are over-represented: about 0.45% of the library has one in this group of screens. Calls follow the shape of the full dose curve. % is scaled to controls: 0 for no effect and ±100 for the full control effect; potency is read from the fitted curve at half-maximal effect.

SMILES	FMDV antiviral	FMDV Renilla
Cn1c(SCc2nc(-c3ccc(C(F)(F)F)cc3)no2)nc2ccsc2c1=O	22µM*	18µM*
CCS(=O)(=O)N1CCC(C(=O)Nc2ccc(OC)c(OC)c2)CC1	7%	-1%
Nc1ccccc1C1CC1	-5%	-5%
COC(=O)c1ccc(COc2ccc3c(-c4ccc(F)cc4)noc3c2)cc1	16%	16%
O=C(NC12CC3CC(CC(C3)C1)C2)c1ccc(-c2nc3ccccc3s2)s1	20µM*	20%
CC(NC(=O)c1ccc2c(c1)NC(=O)CS2)C1CC1 (stereo not given)	14%	6%
Cc1ccc(-n2ncc3c(NC4CCCCCC4)ncnc32)cc1Cl	107%	-1%
O=C(Nc1ccccc1-c1nc2ccccc2s1)c1ccc(F)cc1	-13%	-9%
O=C(CSc1nnnn1C1CC1)N1CCCC1c1ccc2c(c1)OCCO2 (stereo not given)	4%	-5%
COc1cc(Cl)c(C)cc1NC(=O)CCn1cnc2onc(-c3ccc(F)cc3)c2c1=O	9%	-1%
C=CC[n+]1c(C)ccc2ccc(C)cc21	0%	22%
COC1C(O)C(C)OC(OC2CCC3(C)C(CC[C@@H]4[C@@H]3CCC3(C)C(C5=CC(=O)OC5)C(O)CC43O)C2)C1O (stereo not given in full)	2.2µM*	5.6µM*
O=C(Nc1ccncc1)C1CCN(c2nc3ccccc3o2)CC1	?	16µM*
CC1CCN(CCCNC2CCCCCC2)CC1	-20%	-13%
CCc1cc2c(=O)c(Oc3ccc(F)cc3)c(C(F)(F)F)oc2cc1OC(C)=O	14µM*	10µM*
Cc1cccc(COc2ccc(/C=C(\C#N)c3nc4ccccc4[nH]3)cc2)c1	0%	?
O=C(O)c1cc(NCc2ccc(OCc3ccccc3)cc2)ccc1N1CCOCC1	?	28µM*
CCCOc1ccc(C(=O)C(CCC(CNC(C)(C)C)C(=O)c2ccc(OCCC)cc2)CNC(C)(C)C)cc1 (stereo not given)	?	28µM*
CCCNC(=O)c1cccc2c(=O)c(C)c(-c3ccccc3)oc12	0%	22%
Cc1csc(NC(=O)c2ccc(Oc3ccc(Br)cc3)nc2)n1	?	13µM*
Cc1ccccc1OCC(O)CN1CCN(c2nccs2)CC1 (stereo not given)	-5%	-12%
Cc1cc(C(=O)N2CCN(c3cccc(C(F)(F)F)c3)CC2)cs1	-3%	-3%
C[N+](CCOCc1ccccc1)(CCOCc1ccccc1)CCOCc1ccccc1	?	28µM*
CCc1c(C)sc2c1CCN(Cc1ccccc1C#N)C2c1ccccc1 (stereo not given)	18%	16%
Cc1ccc(C(=O)Nc2ccc3oc(=O)ccc3c2)c(Cl)c1	143%	-2%
SMILES	FMDV antiviral	FMDV Renilla
O=S(=O)(Nc1nc2ccccc2nc1Nc1cccc(F)c1)c1cccc(Cl)c1	3.5µM*	4µM*
COc1ccc(-c2c(C(F)(F)F)oc3cc(OS(C)(=O)=O)ccc3c2=O)cc1OC	3.5µM*	?
O=C(O)CNS(=O)(=O)c1cccnc1	-1%	-12%[1.06 µM]
O=C(Nc1ccc(F)c(Cl)c1)c1ccc(-c2ccccc2)cc1	118%	11%
Cc1ccnc(NS(=O)(=O)c2ccc(NC(=O)c3nc(SC(C)C)ncc3Cl)cc2)n1	-5%	-13%
[O-]/[N+](=C\c1ccncc1)c1ccc(Cl)cc1	47%	-1%
O=C(Nc1cccnc1)c1ccc(SC(F)(F)F)cc1	112%	-25%
COc1ccc2[nH]c(C)c(CCNCc3cccc(F)c3)c2c1	4%	36%
CN(C(=O)c1cccc(CS(C)=O)c1)C1CCC(c2ccccc2)CC1 (stereo not given)	-1%	-17%
COC(=O)CC(NC(=O)c1cc(C)nc2c1cnn2C(C)C)c1ccccc1Cl (stereo not given)	-13%	-8%
COc1ccc(-c2cnnn2-c2ccc(NC(=O)c3ccc(S(=O)(=O)N(C)C)cc3)cc2)cc1	?	6.3µM*
COc1cccc(CNC(=O)c2nc(-c3ccccc3)oc2C)c1	31%	11%
COc1ccc(F)cc1C(=O)/C=C/c1cccc(C#N)c1	3.5µM*	?
CCOC(=O)c1c(NC(=O)Cn2nnc(-c3ccccc3)n2)sc(C)c1CC	-4%	2%
COc1ccc(N2CCN(C(=O)CCc3c(C)nc4cc(-c5ccc(Cl)cc5)nn4c3C)CC2)cc1	32µM*	-5%
Cn1c(=O)c2c(nc(NCCO)n2Cc2cccc(C(F)(F)F)c2)n(C)c1=O	?	10µM*
CCCOc1ccc2ccccc2c1CN(C)C(=O)Cc1n[nH]c(=O)c2ccccc12	25µM*	?
O=c1c2c(-c3ccc(Br)cc3)csc2ncn1-c1ccccc1	1%	-2%
COc1ccc(CNC(=O)CN(c2cccc(Cl)c2Cl)S(=O)(=O)c2ccccc2)cc1	?	36%
CCOc1ccc(Cn2cnc3c2c(=O)n(C)c(=O)n3C)cc1OCC	13µM*	11µM*
Cc1cccc(NC(=O)COC(=O)c2ccc3ccccc3n2)c1C	-14%	?
O=S(=O)(Nc1cccc2cccnc12)c1ccc(F)cc1	?	22µM*
CCn1c(C)c(C(C)=O)c2cc(OCC(O)CN3CCOCC3)ccc21 (stereo not given)	-4%	1%
Cc1ccc(S(=O)(=O)CCC(=O)N2CCN(c3nc4c(C)c(Cl)ccc4s3)CC2)cc1	-1%	-11%
CC(C)(C)c1cc(SC2(Sc3cc(C(C)(C)C)c(O)c(C(C)(C)C)c3)C(=O)Nc3ccccc32)cc(C(C)(C)C)c1O	14%	26%
SMILES	FMDV antiviral	FMDV Renilla
Cc1nc(/C=C/C(=O)N2CCN(c3cccc(C(F)(F)F)c3)CC2)cs1	?	20µM*
CC(C)(C)NC(=O)CNc1nc(-c2ccncc2)nc2ccccc12	2%	-1%
N#Cc1nc(-c2ccc(S(=O)(=O)N3CCc4ccccc4C3)cc2)oc1NCCCn1ccnc1	10%	205%
CC1=C(C#N)C(c2ccccc2C)C(C#N)=C(C)N1	-18%	-4%
Cc1cccc(N2CCN(S(=O)(=O)c3csc(C(N)=O)c3)CC2)c1C	13µM*	8.9µM*
COC(=O)C1(NC(=O)c2cc(Cl)ccc2Cl)CCCCCC1	-11%	-5%
COc1cc(C(=O)/C=C/c2ccc(SC)cc2)ccc1O	67%	-1%
CCc1nc2ccc(C(=O)Nc3ccc(C)cn3)cc2nc1CC	81%	-1%
COc1ccc2c(c1)c(C(C)=O)c(C)n2CCc1ccc(OC)c(OC)c1	-3%	-6%
COC1C(O)CC(OC2C(O)CC(OC3C(O)CC(OC4CCC5(C)C(CCC6[C@@H]5CC(O)C5(C)C(C7=CC(=O)OC7)CCC65O)C4)OC3C)OC2C)OC1C (stereo not given in full)	?	0.5µM*
O=C(O)CNCc1cccc2ccccc12	3%	3%
O=C(NCc1ccc(-c2nc3ccccc3s2)o1)c1ccc(F)cc1F	10%	-25%
Cc1c(/C=C(/C#N)c2ccccn2)cc(C#N)n1C	25%	7%
CCOC(=O)N1CCc2c(sc(NCc3ccc(OC)c(OC)c3OC)c2C(=O)Nc2ccc(OC)cc2OC)C1	-26%	9%
Cn1c(=O)c2c(nc(NCCO)n2Cc2ccccc2F)n(C)c1=O	13µM*	13µM*
O=C(CSc1n[nH]c(=O)c2cc(-c3ccco3)nn12)Nc1ccc(F)cc1	77%	-1%
CN(C)C1(CNC(=O)CCc2c[nH]c3ccccc23)CCCCCC1	-5%	-13%
CCOc1ccccc1Oc1ccc(CNC(=O)c2nccnc2N)cn1	16µM*	14µM*
Cc1ccc(Nc2nc(-c3ccc(S(=O)(=O)N4CCCCC4)cc3)cs2)cc1C	8%	-13%
CCOc1ccc(C(=O)Nc2ccc(-n3nncc3-c3ccc(OC)cc3)cc2)cc1	-14%	-5%
